Screens as filed in PubChem BioAssay.
PI5P4Ka inh: inhibitors of human PI5P4K alpha; PI5P4Kalpha enzyme, ADP-Glo luminescence, 60 min; active compounds read low; 1.2% of 330,000 active; P48426; max response, %; active = max response of -50% or lower; inconclusive = between -30% and -50%; inactive = -30% or higher; also: value at the top dose of about 77 µM; % is scaled to controls: 0 for no effect and ±100 for the full control effect
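Enzyme plus substrate dispensed, test compounds pinned in, then ATP (5 microM final) added. After 60 min at RT, ADP-Glo reagent 1 for 45 min and reagent 2 for 30 min preceded luminescence imaging.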
Pol eta inh: inhibitors of human DNA polymerase eta; AID 588591; Potency, µM (titrated, usually from 114 µM), for the others: top-dose activity change, negative = inhibition, usual class: inhibitors; recombinant Pol eta, fluorescent DNA replication assay; 1.2% of 390,000 active; also: potency is read from the fitted curve at half-maximal effect; % is scaled to controls: 0 for no effect and ±100 for the full control effect
Target sequence (Q9Y253 whole entry, looked up): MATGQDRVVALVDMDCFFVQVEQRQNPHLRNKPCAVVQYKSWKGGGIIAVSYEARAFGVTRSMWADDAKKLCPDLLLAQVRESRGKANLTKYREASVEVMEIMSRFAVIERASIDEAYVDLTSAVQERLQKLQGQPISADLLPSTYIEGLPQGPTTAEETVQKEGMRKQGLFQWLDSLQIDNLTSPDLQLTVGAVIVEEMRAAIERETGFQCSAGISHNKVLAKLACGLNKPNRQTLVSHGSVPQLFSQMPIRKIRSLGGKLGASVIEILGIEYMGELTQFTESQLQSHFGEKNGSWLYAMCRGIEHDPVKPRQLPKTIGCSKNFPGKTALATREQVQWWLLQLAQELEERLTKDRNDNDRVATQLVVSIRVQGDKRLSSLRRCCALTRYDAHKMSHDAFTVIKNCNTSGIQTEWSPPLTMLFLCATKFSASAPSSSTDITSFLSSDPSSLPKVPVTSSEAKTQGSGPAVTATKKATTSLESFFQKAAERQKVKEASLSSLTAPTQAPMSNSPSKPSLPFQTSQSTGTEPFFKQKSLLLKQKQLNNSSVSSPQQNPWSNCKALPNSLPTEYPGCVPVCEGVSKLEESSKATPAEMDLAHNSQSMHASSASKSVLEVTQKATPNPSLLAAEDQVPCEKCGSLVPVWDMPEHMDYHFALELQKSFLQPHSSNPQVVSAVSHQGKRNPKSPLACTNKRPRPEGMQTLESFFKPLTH
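Fluorescent replication assay: 50 nM final substrate added after a 15 min room-temperature compound preincubation with 10 nM enzyme. Signal taken at 0 min and again at 10 min.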
WRN helicase inh: WRN helicase (human) inhibition. Potency, µM (series often up to 114 µM), for the others: at the top dose activity change, negative = inhibition, actives largely listed as inhibitors. 0.46% of 360,000 active. Q14191. WRN helicase unwinding, fluorescent forked duplex, kinetic; also: potency is read from the fitted curve at half-maximal effect; % is scaled to controls: 0 for no effect and ±100 for the full control effect; nearly all actives have a fitted effect of over 55% in size
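Kinetic red-fluorescence monitoring (525/598 nm) tracks WRN helicase activity after 100 nM fluorophore-quencher forked duplex and 2 mM ATP are added to 20 nM enzyme pretreated 15 min at room temperature with compound.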
Pol kappa inh: blocks human DNA polymerase kappa activity; 0.53% of 400,000 active; AID 588579; Potency, µM (highest dose often 107 µM), for inactives: top-dose activity, negative = inhibition, most hits filed as inhibitors; purified Pol kappa, fluorescent DNA synthesis assay, 10 min; also: potency is read from the fitted curve at half-maximal effect; % is scaled to controls: 0 for no effect and ±100 for the full control effect
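Readout: fluorescence, taken kinetically at 0 and 10 min. Conditions: 10 nM Pol kappa, 15 min RT compound preincubation, 50 nM substrate final. Controls: enzyme-free buffer wells.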
POLI inh: blocks human DNA polymerase iota activity; Q9UNA4; Potency, µM (series often up to 115 µM), inactives show top-dose activity, negative = inhibition, actives largely listed as inhibitors; 1% of 390,000 active; Pol iota fluorescent replication assay, 10 min; AID 588590; also: potency is read from the fitted curve at half-maximal effect
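Fluorescent replication assay read twice, at 0 min and 10 min after adding 50 nM (final) substrate. Enzyme (10 nM) and compounds were first incubated 15 min at room temperature; enzyme-free buffer wells were negative controls.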
Pol beta inh: DNA polymerase beta (human) inhibition; P06746; Pol beta primer extension/strand displacement, fluorescence kinetic; 1.3% of 340,000 active; Potency, µM (doses to about 114 µM), for inactives: at the highest dose activity change, negative = inhibition, most hits filed as inhibitors; also: potency is read from the fitted curve at half-maximal effect; % is scaled to controls: 0 for no effect and ±100 for the full control effect
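Reaction started by 50 nM substrate onto compound-treated Pol beta (10 nM, 15 min preincubation, room temperature); plates read at 0 min and 10 min. Normalized concentration-effect data fitted by four-parameter Hill equation.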
The depositor's hits bear a star; [ ] = dose if it differs, or a comment. In the library only some 2.8% were active in any assay of this set; here they are far more common. Unless noted, calls follow the shape of the dose curve; as a rule, active = well fitted curve in the direction sought with a large enough effect; inconclusive = small, poorly fitted or top-dose-only effect, or another doubt; inactive = no such curve, though single readings can be large; an effect the other way counts as inactive or inconclusive.

For CCSc1nc2sc3c(c2c(=O)n1CC)CCC3 the results were PI5P4Ka inh 5, Pol eta inh 4%, WRN helicase inh -14%, Pol kappa inh -34%, POLI inh inconclusive and Pol beta inh inconclusive.
For O=C(CSc1nc(=O)n(CCN2CCOCC2)c2c1CCC2)Nc1ccc(Cl)c(Cl)c1 the results were Pol eta inh -4%, Pol kappa inh -8%[60.1 µM], POLI inh 8% and Pol beta inh 3%.
Screening O=C(OCc1nnc(-c2ccc([N+](=O)[O-])cc2)o1)C1CC(=O)N(CCc2ccccc2)C1 (stereo unspecified) returned PI5P4Ka inh inconclusive, Pol eta inh inconclusive, WRN helicase inh -30%, Pol kappa inh -14% and POLI inh 79µM*.
Screening COc1ccccc1CNc1nc(NCc2ccccc2F)c2sccc2n1 returned PI5P4Ka inh inconclusive and WRN helicase inh -2%.
For CC(=O)N1c2ccc(S(=O)(=O)NCCC(=O)N3CCC(C)CC3)cc2CC1C (stereo unspecified) the results were PI5P4Ka inh -3, Pol eta inh 6%, WRN helicase inh -2%, Pol kappa inh 1%, POLI inh 4% and Pol beta inh 40%.
For COc1cc2c(Cc3ccccc3)cncc2cc1O the results were PI5P4Ka inh 2, Pol eta inh 0%, WRN helicase inh -1%[11.6 µM], Pol kappa inh 89µM* and POLI inh 19%.
Screening O=C(CSc1nnc(-c2ccccc2Cl)o1)N1CCCc2ccccc21 returned Pol eta inh -23%, Pol kappa inh 0%, POLI inh 35% and Pol beta inh 7%.
For C/C(=N/NS(=O)(=O)c1ccccc1)c1c[nH]c2ccccc12 the results were PI5P4Ka inh -12, Pol eta inh 0%, WRN helicase inh 2%[11.6 µM], Pol kappa inh -33%, POLI inh 89µM* and Pol beta inh 18%.
O=C(N/N=C/C(Br)=C\c1ccccc1)c1n[nH]c2c1CCC2 was read as Pol eta inh -6%, WRN helicase inh -31%, Pol kappa inh -1%, POLI inh 25µM* and Pol beta inh 1%.
CN1CCc2c(sc(NC(=O)CSc3ccccc3)c2-c2nc3ccccc3s2)C1 was read as Pol eta inh -14%, Pol kappa inh -3%[60.1 µM], POLI inh 67% and Pol beta inh 4%.
For COC(=O)c1cnc(Oc2ccc(NC(=O)NC(=O)c3ccccc3Cl)cc2)cc1C(F)(F)F the results were PI5P4Ka inh -2, Pol eta inh -18%, WRN helicase inh -2%, Pol kappa inh 2%, POLI inh 58% and Pol beta inh 3%.
Screening Cc1cccc(Nc2nc(C)cc(C)c2C#N)c1 returned PI5P4Ka inh 4, Pol eta inh -19%, WRN helicase inh -1%, Pol kappa inh -2%, POLI inh 11% and Pol beta inh -13%.
Cc1cc(NC(=O)Nc2nnc(N3CCCCC3)s2)ccc1Br was read as Pol eta inh -13%, Pol kappa inh -5%, POLI inh 23% and Pol beta inh -19%.
For S=c1cnc2ccccc2[nH]1 the results were PI5P4Ka inh -61*, Pol eta inh -14%, WRN helicase inh -33%, Pol kappa inh -11%, POLI inh 21% and Pol beta inh -26%.
Screening CCCCCn1c(N)c(-c2nc3ccccc3o2)c2c([N+](=O)[O-])nn(CC)c(=O)c21 returned PI5P4Ka inh -1, Pol eta inh inconclusive, WRN helicase inh inconclusive, Pol kappa inh -11%, POLI inh 24% and Pol beta inh 2µM*.
For Nc1ccn(C(C=O)CC(C=O)CO)c(=O)n1 (stereo unspecified) the results were PI5P4Ka inh -24 and WRN helicase inh 5%.
For COc1cc(OC)c2c(O)c3c(c(-c4c5c(c(O)c6c(OC)cc(OC)cc46)CO[C@@H](C)[C@H]5O)c2c1)[C@H](O)[C@H](C)OC3 the results were PI5P4Ka inh -90*, Pol eta inh 20µM*, WRN helicase inh 50µM*, Pol kappa inh 40µM*, POLI inh inconclusive and Pol beta inh 35µM*.
Screening COc1ccc2cc(C(=O)Nc3ccc(S(N)(=O)=O)cc3)sc(=O)c2c1OC returned PI5P4Ka inh 6, Pol eta inh -12%, WRN helicase inh -3%[57.1 µM], Pol kappa inh -12%, POLI inh -40% and Pol beta inh inconclusive.
For CC1CN(c2ccccc2)C(=O)CS1 (stereo unspecified) the results were PI5P4Ka inh inconclusive, Pol eta inh 20µM*, WRN helicase inh -13%[57.1 µM], Pol kappa inh -25%, POLI inh inconclusive and Pol beta inh 45µM*.
For O=C(O)c1ccccc1N=Nc1c(O)[nH]c2ccc([N+](=O)[O-])cc12 the results were PI5P4Ka inh -26, Pol eta inh 22µM*, WRN helicase inh inconclusive, Pol kappa inh -42%, POLI inh inconclusive and Pol beta inh 50µM*.
Cc1cccc(N2N=C(C(=O)O)CCC2=O)c1 was read as PI5P4Ka inh 5, Pol eta inh 5%, WRN helicase inh 2%, Pol kappa inh -23%, POLI inh -1% and Pol beta inh 2%.
For COc1ccc(NS(=O)(=O)c2cccc(C(=O)NNC(=O)c3ccc(=O)[nH]c3)c2)cc1 the results were PI5P4Ka inh -3, Pol eta inh -6%, WRN helicase inh 5%, Pol kappa inh -8% and POLI inh -4%.
Oc1[nH]c2ccc(Br)cc2c1N=NC(=S)N1CCOCC1 was read as PI5P4Ka inh -54*, Pol eta inh -5%, WRN helicase inh -18%, Pol kappa inh -27%, POLI inh 9% and Pol beta inh 19%.
For CCOc1cc(OCC)cc(C(=O)N2CCC[C@H]2C(=O)N2CCC[C@H]2C(=O)N(C)Cc2ccccc2)c1 the results were PI5P4Ka inh -8 and WRN helicase inh 4%.
For O=C(Nc1cccc(NC(=O)c2cccc(Cl)c2)c1)c1cccnc1 the results were PI5P4Ka inh 4, Pol eta inh -6%, WRN helicase inh 3%, Pol kappa inh 7%, POLI inh 40% and Pol beta inh -2%.
`CCOc1cc(CNc2ccc(O)cc2)cc(Cl)c1OCc1ccccc1` gave Pol eta inh -12%, Pol kappa inh -25%, POLI inh 25µM* and Pol beta inh -29%.
`Cc1cc(C)nc(SCc2ccc(C(=O)N/N=C/c3ccco3)cc2)n1` gave PI5P4Ka inh -4, Pol eta inh -4%, WRN helicase inh 7%, Pol kappa inh -3%, POLI inh 100% and Pol beta inh 14µM*.
